Structures are written as SMILES. Active and inactive are the calls of the source. How the source made its calls: active means hit-call score of the fitted dose curve at least 0.9, where 1 is the maximum; inactive means score below 0.9.

The assay relates to TTR (gene 7276). The experiment in a line: CCTE_GLTED_hTTR_0.125uM: CCTE's human Transthyretin (hTTR) Inhibition Assay, with 0.125uM TTR, Great Lakes Toxicology and Ecology Division (GLTED) Lab (AID 2284431). On the procedure: CCTE_GLTED_hTTR is a cell-free, single-readout assay designed to test the chemicals' ability to displace T4 from the human transthyretin (TTR) protein. TTR (at 0.125uM or 0.5uM) is incubated in presence of test chemical for 2 hours during which disrupting chemicals displace ANSA from the TTR protein. Results read fluorescence at 380 excitation and 475 emission.CCTE_GLTED_hTTR_0.125uM is the assay component measured from the CCTE_GLTED_hTTR assay. It is designed to make measurements of fluorescent polarization, using a form of binding reporter, as detected with Fluorescence signals by Fluorescence technology.Data from the assay component CCTE_GLTED_hTTR_0.125uM was analyzed at the assay endpoint CCTE_GLTED_hTTR_0.125uM in the positive analysis fitting direction relative to DMSO as the negative control and baseline of activity. Using a type of binding reporter, loss-of-signal activity can be used to understand a chemical's ability to displace T4 from transthyretin. To generalize the intended target to other relatable targets, this assay endpoint is annotated to the 'transporter' intended target family, where the subfamily is 'hormone carrier protein'.
Human transthyretin (TTR) assay, developed at Great Lakes Toxicology and Ecology Division (GLTED) within the EPA's Center for Computational Toxicology and Exposure (CCTE), is designed to test the chemicals' ability to displace T4 from the TTR protein. TTR (0.125uM) is incubated in presence of test chemical for 2 hours during which disrupting chemicals displace ANSA from the TTR protein. Results read fluorescence at 380 excitation and 475 emission.
`C=CCc1ccc(O)c(OC)c1`: the AC50 is 26.1 µM (active).

Take `Cc1cccc(Nc2cc(Cl)nc(SCC(=O)O)n2)c1C`: the AC50 is 3.12 µM (active).

Consider `Cc1cc(NC(=O)C(=O)O)cc(C)c1Oc1ccc(O)c2c1CCC2`, for which the AC50 is 0.344 µM (active).

Take `Cc1c(C(=O)O)c(O)cc2c1C(=O)c1c(O)c([C@@H]3O[C@H](CO)[C@@H](O)[C@H](O)[C@H]3O)c(O)c(O)c1C2=O`: the AC50 is 10.1 µM (active).

For the compound `Oc1ccc2ccccc2c1N=Nc1ccccc1`, the AC50 is 1.37 µM (active).

For the compound `C[C@]12C=CC(=O)C=C1CC[C@@H]1[C@@H]2C(=O)C[C@@]2(C)[C@H]1CC[C@]2(O)C(=O)CO`, the outcome was inactive.

Consider `Cc1ccc(C)c(O)c1C`, for which the AC50 is 21.9 µM (active).

`Cc1cccc(C)c1O`: the AC50 was 33.4 µM (active).

Consider `COc1ccc2c(c1)c(CC(=O)O)c(C)n2C(=O)c1ccc(Cl)cc1`, for which the AC50 is 1.93 µM (active).

On to `COc1cc(S(=O)(=O)O)c(C)cc1N=Nc1c(O)ccc2cc(S(=O)(=O)O)ccc12`, for which the half-maximal activity concentration (AC50) was 30.8 µM (active).

Turning to `CCCCC(CC)COC(=O)CC(C(=O)OCC(CC)CCCC)S(=O)(=O)O` (configuration not stated), the AC50 was 1.62 µM (active).

On to `CC=Cc1ccc(O)c(OC)c1`, for which the AC50 is 13.6 µM (active).

In general, AC50 refers to the concentration giving half of the maximal activity seen.
